Our source for the Potency values is PubChem BioAssay AID686978 (National Center for Advancing Translational Sciences (NCATS), 2013).

The campaign covered roughly 420,000 compounds. About 64,000 (15%) were called active. Another 27% or so got no clear call; they are omitted. Calls come from the whole dose curve; as a rule, active = well fitted inhibition curve with a large enough effect; inconclusive = small, poorly fitted or top-dose-only effect; inactive = flat fitted curve, though single readings scatter. These entries were drawn from the full list. A call without a number means that no potency is given here.
Potency is the fitted concentration of half-maximal effect.

This test in a line: qHTS for Inhibitors of human tyrosyl-DNA phosphodiesterase 1 (TDP1): qHTS in cells in absence of CPT. Note: nearly all actives have a fitted effect of over 55% in size. To be noted: DT40 Tdp1-/- hTDP1 cells, no CPT, ATP luminescence, 48 h; activity change, negative = growth inhibition: at 46.2 µM (top of the series). The essentials: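 Readout: luminescence from CellTiter-Glo after 30 min in the dark at RT. Cells: DT40 Tdp1-/- with stable hTDP1, 400/well. Exposure: compounds alone, ≥48 hr, 37 °C.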
For orientation: In qHTS, concentration-response curves come from the screen itself.
On to `Cc1cc2oc(=O)cc(CN3CCN(S(=O)(=O)c4cccs4)CC3)c2cc1C(C)C`, for which the Potency was 20.6 µM (active).

For `C/C(=N\NC(=S)NC1CCCCC1)c1ccc(C)o1`, the Potency was 23.1 µM (active).

On to `CCC(C)Sc1nc2c(c(=O)[nH]c(=O)n2C)n1CC(O)COc1cccc2ccccc12` (stereo unspecified), for which the Potency is 29.1 µM (active).

Turning to `COCCn1c(SCC(=O)Nc2ccccc2F)nc2c(c1=O)SCC2`, the Potency entry is “inactive”.

On to `CN(C)S(=O)(=O)c1ccc(N2CCCC2)c(C(=O)Nc2cccc(F)c2)c1`, for which the Potency result was “inactive”.

`NC(=O)C1(N2CCCCC2)CCN(C2CC(=O)N(Cc3ccc(N4CCCC4=O)cc3)C2=O)CC1` (stereo unspecified): the Potency entry is “inactive”.

Regarding `CCCN=C1NC(=O)C(CC(=O)NCCc2ccc(OC)c(OC)c2)S1` (stereo unspecified), the Potency result was “inactive”.

With `O=C(Nc1cccnc1Cl)c1cc(-c2cccc(Cl)c2)on1`, the Potency result is “inactive”.

`COc1ccc(-c2nc(Cn3c(=O)cc(C)c4c(C)nn(-c5ccccc5)c43)c(C)o2)cc1OC`: the Potency result is “inactive”.

As for `COC(=O)C1=CN(c2c(C)cc(C)cc2C)C(N)=C(C#N)C1c1cccc(F)c1` (stereo unspecified), the Potency is 14.6 µM (active).

`CCCOc1ccc(C(=O)CCC(=O)OC(C)C(=O)Nc2ccc(NC(C)=O)cc2)cc1` (stereo unspecified): the Potency entry was “inactive”.

Take `O=C(Nc1cccc(-c2nc3ccccc3[nH]2)c1)c1ccc(C(=O)Nc2cccc(-c3nc4ccccc4[nH]3)c2)cc1`: the Potency was 18.4 µM (active).

In the case of `Cc1ccc(NC(=O)Nc2ccc3oc(C)nc3c2)cc1`, the Potency entry is “inactive”.

Turning to `COc1ccc(NC(=O)/C(C#N)=C\c2cc(OC)c(OCc3ccc(C(=O)O)cc3)cc2Br)cc1`, the Potency entry was “inactive”.

With `CCOc1ccc(NC(=O)CCC(=O)NNC(=O)NC2CCCCC2)cc1`, the Potency result is “inactive”.

Turning to `CCOc1ccc(NC(=O)C/C(C)=N/NC(=O)Cc2cccs2)cc1`, the Potency entry was “inactive”.

`O=C(NCc1cccnc1)c1cc(C2CCCN(C(=O)C3CCCCC3)C2)on1` (stereo unspecified): the Potency entry is “inactive”.

For `CC(=O)c1ccccc1NC(=O)C1CC(=O)N(c2ccc3c(c2)OCCO3)C1` (stereo unspecified), the Potency result is “inactive”.

As for `COc1ccc2oc(=O)c(-c3cn4c(n3)sc3cc(OC)ccc34)cc2c1`, the Potency result is “inactive”.

For `CCN(CC(=O)NCc1cccs1)S(=O)(=O)c1ccc(NC(C)=O)cc1`, the Potency result is “inactive”.

Turning to `Cn1c2c(c(=O)n(C)c1=O)CN(Cc1ccco1)CN2`, the Potency entry was “inactive”.

Consider `CC(C)CC(NS(=O)(=O)c1ccc2c(c1)oc(=O)n2C)C(=O)NCc1ccccc1Cl` (stereo unspecified), for which the Potency result is “inactive”.

For the molecule `Cc1ccc2nc(/C(C#N)=C/c3ccccc3F)[nH]c2c1`, the Potency is 18.4 µM (active).

In the case of `COc1ccc2nc(SCC(=O)Nc3c(C)cc(C)cc3C)[nH]c2c1`, the Potency entry was “inactive”.

As for `COCCCNC(=O)C1CC(=O)N(CCc2ccccc2)C1` (stereo unspecified), the Potency result was “inactive”.

Take `CC(=O)c1ccc(N2C(=NC(=O)C(C)C)SC3CS(=O)(=O)CC32)cc1` (stereo unspecified): the Potency entry was “inactive”.

On to `COc1cc(/C=N/NC(=O)CCc2n[nH]c(=O)[nH]c2=O)ccc1O`, for which the Potency entry is “inactive”.

As for `Cc1ccn2c(-c3csc(Nc4ccc(C(=O)O)cc4)n3)c(C)nc2c1`, the Potency result is “inactive”.

Consider `COc1cc(OC)c(C(=O)Nc2ccc(N(C)C)cc2)cc1OC`, for which the Potency entry was “inactive”.

For `Cc1ccc(NC(=O)Cn2nnc(C(=O)NCc3ccco3)c2N)c(C)c1`, the Potency result is “inactive”.

In the case of `O=S(=O)(Nc1ncccn1)c1ccc(NS(=O)(=O)c2cccc(Cl)c2Cl)cc1`, the Potency result was “inactive”.

For the molecule `O=C(C[C@H]1CC[C@H]2[C@@H](COC[C@H](O)CN2C(=O)c2ccccn2)O1)N1CCN(c2ccccc2)CC1`, the Potency entry was “inactive”.

For `CC(Sc1nncs1)C(=O)NCc1ccc2c(c1)OCO2` (stereo unspecified), the Potency entry was “inactive”.

In the case of `CCOC(=O)Nc1ccc2c(c1)N(C(=O)CCN1CCN(CCO)CC1)c1ccccc1CC2`, the Potency result is “inactive”.

Turning to `COc1cc(C(=O)NC2CCN(C)CC2)ccc1Nc1ncc2c(n1)N(C1CCC(O)CC1)CCC(=O)N2C` (stereo unspecified), the Potency was 16.4 µM (active).

In the case of `CC1Cc2ccccc2N1S(=O)(=O)c1cccc(C(=O)OCC(=O)N2CCOCC2)c1` (stereo unspecified), the Potency result is “inactive”.

Regarding `COc1cccc(C(O)Cc2nc3ccccc3n2C)c1OC` (stereo unspecified), the Potency entry was “inactive”.

`Cc1ccc(S(=O)(=O)N(Cc2nc(-c3ccc(Cl)cc3)no2)C2CCCCC2)cc1`: the Potency was 16.4 µM (active).

Consider `CC(C)c1nc2ccc(C(=O)O)cc2[nH]1`, for which the Potency entry is “inactive”.

As to `COc1ccc(/C=N/n2nnnc2N)cc1OC`, the Potency result is “inactive”.

On to `FC(F)(F)c1ccc(-n2cn[nH]c2=S)cc1`, for which the Potency entry was “inactive”.

Regarding `O=C(CN1CCCCC1)Nc1ccccc1C(=O)NC1CC1`, the Potency result is “inactive”.

Take `Cc1nonc1OCCn1nnnc1N`: the Potency result was “inactive”.

Take `O=C(NC1CC(=O)N(c2ccccc2)C1)c1ccco1` (stereo unspecified): the Potency result is “inactive”.

Regarding `Cc1nnc(SCC(=O)NCc2ccccc2)s1`, the Potency entry is “inactive”.

For `O=C(c1c(Cl)cccc1Cl)N1CCN(c2cccc3[nH]ccc23)CC1`, the Potency result is “inactive”.

With `O=C(CSCC(=O)Nc1cccc([N+](=O)[O-])c1)Nc1ccccc1`, the Potency entry is “inactive”.

In the case of `COCC(C)NCc1cc(Br)ccc1OC` (stereo unspecified), the Potency result is “inactive”.

In the case of `CCN(CC)C(=O)CSc1nc2ccccc2o1`, the Potency result was “inactive”.

Turning to `COc1ccc(NS(=O)(=O)c2ccc(C)c(C(=O)N(C)Cc3ccc(OC)cc3OC)c2)cc1`, the Potency was 18.4 µM (active).

Take `CC1(C)NC(=O)N(CCOc2cccc(Oc3ccccc3)c2)C1=O`: the Potency result is “inactive”.

Take `CCOc1cc(NC(=O)CCl)c(OCC)cc1NC(C)=O`: the Potency is 16.4 µM (active).

On to `O=C(CN(c1cccc(Cl)c1)S(=O)(=O)c1ccccc1)NN=C1CCCC1`, for which the Potency result was “inactive”.

For `CC1=NN(c2ccc(Cl)c(C(=O)O)c2)C(=O)/C1=C/c1ccc(-c2ccccc2[N+](=O)[O-])o1`, the Potency entry was “inactive”.

Regarding `CN(C)c1ccc2c(=O)[nH][nH]c(=O)c2c1`, the Potency entry was “inactive”.

`CN(C)c1ccc(CN2CCOc3ccc(CN4CCC(O)(c5cccnc5)CC4)cc3C2)cc1`: the Potency is 16.4 µM (active).

Turning to `CC(C)(C)NC(=O)NC(=O)COC(=O)Cc1ccc(Cl)cc1Cl`, the Potency entry was “inactive”.

Consider `CCc1nonc1NC(=O)c1oc2ccc(Cl)cc2c1C`, for which the Potency result was “inactive”.

As for `CCOC(=O)N1CCN(C(=O)c2ccc(S(=O)(=O)Nc3cccc(C(F)(F)F)c3)cc2)CC1`, the Potency was 6.51 µM (active).

As for `O=C(CNc1ccc(F)cc1F)NC(=O)NCc1ccco1`, the Potency entry was “inactive”.

For the molecule `CCc1cc(=O)oc2cc(OCC(=O)N3CCCc4ccccc43)ccc12`, the Potency entry is “inactive”.

For the molecule `CN(Cc1ccccc1)C(=O)c1cc2c(=O)n(C)c3ccccc3c2s1`, the Potency entry is “inactive”.

On to `O=S(=O)(c1cnccc1N1CCN(/N=C/c2ccc(Br)cc2)CC1)N1CCCCC1`, for which the Potency is 18.4 µM (active).

Take `COC(=O)C[C@H]1C=C[C@@H](NS(=O)(=O)c2ccc(C)cc2)[C@@H](CO)O1`: the Potency result is “inactive”.

On to `C/C(N)=C(/C#N)C(=O)COC(=O)C1=NN(c2ccccc2)C(=O)CC1`, for which the Potency result is “inactive”.

Regarding `O=C(O)c1cc([N+](=O)[O-])c(Nc2cccc3ccccc23)c([N+](=O)[O-])c1`, the Potency result was “inactive”.
